For nine compounds, growth results are on record in PubChem BioAssay (NCI).

What all share (assay): NCI-60 one-dose screen, 48 h (100 = growth as untreated, 0 = no growth, -100 = all killed)
The subject of one experiment is SK-MEL-2 melanoma. The conditions noted are these: 10 µM unless noted.
For another experiment, the system named is EKVX NSCLC. The conditions noted are these: 10 µM unless noted.
The test system of another experiment is SN12C renal. The conditions noted are these: 10 µM unless noted.
For a further experiment, the system named is UO-31 renal. The conditions noted are these: 10 µM unless noted.
For the next experiment, the system named is TK-10 renal. To be noted: 10 µM unless noted.
A further experiment concerns ACHN renal. The conditions noted are these: 10 µM unless noted.
In a further experiment the test system is CAKI-1 renal. To be noted: 10 µM unless noted.
The next experiment relates to CCRF-CEM leukemia. To be noted: 10 µM unless noted.
Another experiment concerns MOLT-4 leukemia. To be noted: 10 µM unless noted.
The subject of another experiment is SR leukemia. The conditions noted are these: 10 µM unless noted.
The next experiment has as its system RPMI-8226 leukemia. To be noted: 10 µM.
Another experiment deals with OVCAR-8 ovarian. To be noted: 10 µM unless noted.
A further experiment has as its system OVCAR-5 ovarian. The conditions noted are these: 10 µM unless noted.
The next experiment concerns OVCAR-4 ovarian. The conditions noted are these: 10 µM unless noted.
For a further experiment, the system named is IGROV1 ovarian. The conditions noted are these: 10 µM unless noted.
The subject of the next experiment is OVCAR-3 ovarian. To be noted: 10 µM unless noted.
The subject of a further experiment is HS 578T breast. To be noted: 10 µM unless noted.
The next experiment concerns NCI/ADR-RES ovarian. To be noted: 10 µM unless noted.
The next experiment concerns SK-OV-3 ovarian. The conditions noted are these: 10 µM.

Compounds without any hit were thinned out: in the full panel of roughly 83,000, 20% have a hit.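 Single-concentration screen, 48 h exposure, 96-well plates. Endpoint: percent growth. Below 10 = active.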 Unmarked numbers belong to inactive results. Active and inactive are the calls of the source.

Turning to `CCCCC(O)Cn1ncc(C(=O)OCC)c1NC(=O)NCc1ccccc1C(F)(F)F` (stereo not drawn), the growth is 104% in the experiment on SK-MEL-2 melanoma; 101% in the experiment with EKVX NSCLC; 99.7% in the experiment on SN12C renal; 82.6% with UO-31 renal; 96.3% in the experiment on TK-10 renal; 97.4% in the experiment with ACHN renal. The growth was 84.2% with CAKI-1 renal; 104% in the experiment with CCRF-CEM leukemia; 93.9% in the experiment on MOLT-4 leukemia; 87.9% in the experiment with SR leukemia; 88.6% in the experiment on RPMI-8226 leukemia; 98.7% with OVCAR-8 ovarian. The growth is 105% in the experiment with OVCAR-5 ovarian; 85% in the experiment with OVCAR-4 ovarian; 99% with IGROV1 ovarian; 108% with OVCAR-3 ovarian; 106% in the experiment with HS 578T breast; 98.7% in the experiment on NCI/ADR-RES ovarian.
Regarding `O=S(=O)(Nc1ccc(Cl)c(Cl)c1)c1ccc(-c2cnc(C3CC3)o2)cc1`, the growth was 37.4% in the experiment on SK-MEL-2 melanoma; 33.8% in the experiment with EKVX NSCLC; 41.2% in the experiment on SN12C renal; 44% in the experiment with UO-31 renal; 51.3% with TK-10 renal; 45.1% with ACHN renal. For the same compound, the growth in the experiment on CAKI-1 renal was 35.9%; with CCRF-CEM leukemia, 18.9%; in the experiment with MOLT-4 leukemia it was 32.4%; in the experiment with SR leukemia, 43.7%; with RPMI-8226 leukemia, 24.6%; in the experiment on OVCAR-8 ovarian, 33.3%. The growth with OVCAR-5 ovarian is 34.2%; in the experiment on OVCAR-4 ovarian it was 46.4%; in the experiment on IGROV1 ovarian, 27%; in the experiment on OVCAR-3 ovarian, -17.8% (active); in the experiment with HS 578T breast it was -18.5% (active); in the experiment on NCI/ADR-RES ovarian, 5.86% (active).
As for `Cc1nc2nc(C(F)(F)F)[nH]c2nc1C`, the growth in the experiment with SK-MEL-2 melanoma is 115%; in the experiment on EKVX NSCLC, 89.5%; in the experiment on SN12C renal it was 95.4%; in the experiment on UO-31 renal, 101%; with TK-10 renal it was 104%; in the experiment with ACHN renal, 110%. Also, the growth in the experiment on CAKI-1 renal is 98.3%; in the experiment with CCRF-CEM leukemia it was 93.3%; in the experiment with MOLT-4 leukemia it was 113%; with SR leukemia, 111%; with RPMI-8226 leukemia, 92.1%; in the experiment on OVCAR-8 ovarian it was 105%. The growth was 115% in the experiment on OVCAR-5 ovarian; 97.7% in the experiment on OVCAR-4 ovarian; 98.5% with SK-OV-3 ovarian; 117% in the experiment with IGROV1 ovarian; 116% in the experiment on OVCAR-3 ovarian; 119% in the experiment on HS 578T breast.
On to `Cc1cccc2c(=O)c3c(sc12)c(NCCCN)nc1ccccc13`, for which the growth in the experiment on SK-MEL-2 melanoma was 89.2%; in the experiment on EKVX NSCLC, 40.6%; with SN12C renal, 22.1%; in the experiment with UO-31 renal it was 19.6%; with TK-10 renal, 29%; with ACHN renal, -82.9% (active). Further, the growth was 4.76% (active) in the experiment with CAKI-1 renal; 2.89% (active) in the experiment with CCRF-CEM leukemia; -18.3% (active) in the experiment on MOLT-4 leukemia; -5.48% (active) in the experiment on SR leukemia; -29.9% (active) in the experiment with RPMI-8226 leukemia; 27.3% with OVCAR-8 ovarian. The growth is 51.7% in the experiment with OVCAR-5 ovarian; 47.4% in the experiment with OVCAR-4 ovarian; -24.1% (active) with IGROV1 ovarian; 39.4% with OVCAR-3 ovarian; 24.6% in the experiment with HS 578T breast.
Consider `COC(=O)c1c2c(c(C)[n+]([O-])c1C)C(=O)C=C(NCc1ccc(F)cc1)C2=O`, for which the growth in the experiment with SK-MEL-2 melanoma was -31.3% (active); in the experiment with EKVX NSCLC it was -57% (active); in the experiment with SN12C renal, -88.8% (active); with UO-31 renal, -21% (active); in the experiment with TK-10 renal, 13.6%; with ACHN renal it was -45.2% (active). In addition, the growth in the experiment with CAKI-1 renal was -0.887% (active); in the experiment with CCRF-CEM leukemia it was 4.77% (active); in the experiment with MOLT-4 leukemia it was -35.2% (active); in the experiment on SR leukemia it was 2.14% (active); with RPMI-8226 leukemia it was -20.9% (active); in the experiment on OVCAR-8 ovarian, 2.54% (active). Further, the growth in the experiment on OVCAR-5 ovarian is -68.8% (active); in the experiment with IGROV1 ovarian, -59.4% (active); with OVCAR-3 ovarian, -35.9% (active); in the experiment with HS 578T breast, -16.6% (active); with NCI/ADR-RES ovarian, -16.7% (active).
With `O=C1/C(=C/c2ccc([N+](=O)[O-])cc2)Oc2ccc(O)cc21`, the growth in the experiment with SK-MEL-2 melanoma was 104%; in the experiment on EKVX NSCLC, 91.9%; in the experiment with SN12C renal, 85.8%; in the experiment with UO-31 renal, 70.4%; with TK-10 renal, 17.8%; with ACHN renal, 82.3%. In addition, the growth is 5.52% (active) with CAKI-1 renal; 72.5% with CCRF-CEM leukemia; 18.7% in the experiment on MOLT-4 leukemia; 43% in the experiment with SR leukemia; 34% with RPMI-8226 leukemia; 90.7% in the experiment with OVCAR-8 ovarian. For the same compound, the growth is -9.84% (active) with OVCAR-5 ovarian; 39.7% in the experiment on OVCAR-4 ovarian; 18% with IGROV1 ovarian; 16.7% in the experiment with OVCAR-3 ovarian; 97.2% in the experiment on HS 578T breast; 89% with NCI/ADR-RES ovarian.
In the case of `COc1ccc(C2=NOC(CC(=O)N(CCO)CCO)C2)cc1OC1CCCC1` (stereo not drawn), the growth is 106% in the experiment with SK-MEL-2 melanoma; 91.5% with EKVX NSCLC; 104% in the experiment with SN12C renal; 88.3% in the experiment with UO-31 renal; 98.9% in the experiment on TK-10 renal; 104% in the experiment on ACHN renal. For the same compound, the growth in the experiment with CAKI-1 renal is 99.5%; in the experiment with CCRF-CEM leukemia, 112%; in the experiment on MOLT-4 leukemia it was 125%; in the experiment with SR leukemia, 106%; with RPMI-8226 leukemia, 106%; in the experiment with OVCAR-8 ovarian, 102%. Further, the growth in the experiment on OVCAR-5 ovarian is 98.5%; in the experiment on OVCAR-4 ovarian, 102%; with IGROV1 ovarian, 106%; in the experiment with OVCAR-3 ovarian, 114%; in the experiment on HS 578T breast it was 99.2%; with NCI/ADR-RES ovarian it was 101%.
Regarding `O=C1CCC(N2Cc3c(C#CCCCNC(=O)c4cc5c(o4)C(=O)c4ccccc4C5=O)cccc3C2=O)C(=O)N1` (stereo not drawn), the growth with SK-MEL-2 melanoma is -26.6% (active); with EKVX NSCLC, 64.4%; in the experiment with SN12C renal it was -92.2% (active); in the experiment on UO-31 renal, 86.4%; with TK-10 renal it was 101%; in the experiment on ACHN renal, 71.7%. For the same compound, the growth in the experiment with CAKI-1 renal is 78.7%; with CCRF-CEM leukemia, 12.3%; with MOLT-4 leukemia it was 8.52% (active); with SR leukemia, 12.1%; with OVCAR-8 ovarian it was 4.59% (active); in the experiment with OVCAR-5 ovarian, 20.2%. Further, the growth with OVCAR-4 ovarian is -98.5% (active); in the experiment on IGROV1 ovarian it was -5.62% (active); with OVCAR-3 ovarian, -37.3% (active); with HS 578T breast, -32.8% (active); in the experiment on NCI/ADR-RES ovarian, 89.6%.
On to `O=c1oc2ccccc2cc1-c1csc(N=Nc2c(O)[nH]c3ccc(Cl)cc23)n1`, for which the growth with SK-MEL-2 melanoma was 107%; with EKVX NSCLC, 103%; with SN12C renal, 100%; in the experiment with UO-31 renal it was 98.2%; with TK-10 renal, 106%; in the experiment with ACHN renal it was 101%. Further, the growth was 94.9% in the experiment with CAKI-1 renal; 94.2% with CCRF-CEM leukemia; 105% in the experiment with MOLT-4 leukemia; 102% with SR leukemia; 105% with RPMI-8226 leukemia; 96.3% in the experiment with OVCAR-8 ovarian. The growth with OVCAR-5 ovarian is 96.2%; in the experiment on IGROV1 ovarian, 107%; in the experiment on OVCAR-3 ovarian, 107%; with HS 578T breast, 105%; in the experiment on NCI/ADR-RES ovarian it was 105%.
